The values that follow come from PubChem BioAssay AID1508625 (Wald Lab, School of Medicine, Case Western Reserve …, 2021).

The assay can be described thus: enhancers of NK cell killing of ovarian tumor cells, primary screen, imaging, OVCAR3, primary NK cells, calcein-AM imaging (AID 1508625).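 Note: compound given to NK cells 16 h before adding targets at 1.5 to 1 ratio.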 The conditions noted are these: OVCAR3 lysis by primary NK cells, at 5 µM; z-score: measured here: robust Z-score, single-point normalisation.

As to `C=CCn1c(=S)[nH]c2cc(C(=O)Nc3cccc(C(F)(F)F)c3)ccc2c1=O`, the corrected activity, negative = more killing was -6.01% and the z-score was -1.91.
`COc1ccc(N2C(=O)c3ccc(C)cc3C2=O)cc1OC`: the corrected activity, negative = more killing was -6.75% and the z-score is -2.54.
On to `CC1C2CCCN2CCN1Cc1cccc(Oc2ccccc2)c1` (centres undefined), for which the corrected activity, negative = more killing is -1.23% and the z-score is -0.537.
For `O=C(NN=Cc1ccc(O)cc1)c1cc(-c2ccc3ccccc3c2)n[nH]1` the same measures were 0.541% and 0.236.
Take `O=C(c1oc(=O)c2ccccc2c1-c1ccccc1)N(CCc1ccccc1)Cc1ccccc1`: the corrected activity, negative = more killing was -5.06% and the z-score is -1.24.
For `COc1ccc(OC)c(NC(=O)C(N)=O)c1`, the corrected activity, negative = more killing was 1.08% and the z-score is 0.459.
For `CC(=O)Nc1cccc(N=Cc2cc(Cc3ccccc3)cc([N+](=O)[O-])c2O)c1` the same measures were -1.97% and -0.698.
Turning to `O=[N+]([O-])c1cccc(CN2CCN3CCCC3C2C2CCCCC2)c1` (centres undefined), the corrected activity, negative = more killing is 0.41% and the z-score is 0.179.
Consider `Cc1ccc(C=Cc2nc3ccccc3[nH]2)cc1`, for which the corrected activity, negative = more killing was 2.68% and the z-score is 0.723.
Regarding `Cc1c(C(=O)NC(C)C)oc2ccc(S(=O)(=O)N3CCOCC3)cc12`, the corrected activity, negative = more killing is -3.41% and the z-score is -0.849.
On to `CCCCC1(CC(=O)N2CCOCC2)C(=O)N(c2ccccc2)N(c2ccccc2)C1=O`, for which the corrected activity, negative = more killing is -2.63% and the z-score is -0.786.
As for `O=c1cc(-c2ccc([N+](=O)[O-])cc2)nc2c(-c3ccc(Cl)cc3)c(Cc3ccccc3)[nH]n12`, the corrected activity, negative = more killing is -1.76% and the z-score was -0.911.
As for `CCOC(=O)CCN1C(=O)C(=Cc2cccc(OC)c2)SC1=S`, the corrected activity, negative = more killing is -4.87% and the z-score is -1.55.
Turning to `CCOc1ccccc1C=Nc1ccc(Cl)cc1Cl`, the corrected activity, negative = more killing is -4.37% and the z-score is -1.86.
For `COc1ccc(-c2ccc3c(N)c(C(=O)NCCc4ccc(Cl)cc4)sc3n2)cc1` the same measures were -1.65% and -0.492.
The like results for `CC1=NNC(=O)C1CCC(=O)NN=Cc1ccncc1` (centres undefined) were, in that order, -4.86% and -2.12.
Consider `Cc1cc(C)c(CSc2nnc(C)s2)c(C)c1`, for which the corrected activity, negative = more killing was -5.76% and the z-score was -1.78.
Consider `CSC1CCCCC1(O)CSc1nc2ccccc2o1` (centres undefined), for which the corrected activity, negative = more killing is -4.44% and the z-score was -1.67.
Take `Cn1c(=O)c2c(nc(Oc3ccc(Cl)cc3)n2Cc2ccccc2Br)n(C)c1=O`: the corrected activity, negative = more killing was -3.02% and the z-score is -0.9.
For `CC(C)(C)c1ccc(C(=O)CC2(O)C(=O)Nc3ccc(Cl)cc32)cc1` (centres undefined) the same measures were -2.41% and -0.898.
As to `CCOC(=O)c1ccc(NC(=O)c2cnc3n(c2=O)CCS3)cc1`, the corrected activity, negative = more killing is -6.64% and the z-score was -2.11.
The like results for `O=C1C(=O)N(CO)C(c2ccccc2)C1=C(O)c1ccccc1` (centres undefined) were, in that order, -3.26% and -1.23.
For the compound `O=C1c2cccc([N+](=O)[O-])c2C(=O)N1C1C(=O)N(c2cccc(C(F)(F)F)c2)C1c1ccc(F)cc1` (centres undefined), the corrected activity, negative = more killing is -1.05% and the z-score was -0.327.
For `O=C1c2ccccc2C(=O)N1C1C(=O)N(c2cccc(C(F)(F)F)c2)C1c1ccc(F)cc1` (centres undefined) the same measures were -1.28% and -0.397.
On to `CC1C(=O)NN=C1C(=O)NN=Cc1cccnc1` (centres undefined), for which the corrected activity, negative = more killing is -3.57% and the z-score was -1.56.
As for `CCOc1ccc(-c2n[nH]c(C(=O)NN=Cc3cccnc3)c2C)cc1`, the corrected activity, negative = more killing is -3.11% and the z-score is -1.36.
For `Cc1noc(C)c1S(=O)(=O)Nc1ccc(C(=O)Nc2cccc(Cl)c2)cc1`, the corrected activity, negative = more killing is -7.43% and the z-score was -1.82.
Take `COc1ccc(OC)c(NC(=O)CSc2nc3c([nH]c4ccccc43)c(=O)n2C)c1`: the corrected activity, negative = more killing was -8.66% and the z-score is -2.15.
In the case of `O=C1NC(=S)SC1=Cc1cc(Cl)ccc1O`, the corrected activity, negative = more killing was -4.39% and the z-score was -1.87.
Regarding `COC(=O)c1ccc(C)c(NC(=O)c2ccc(C3SCC(=O)N3Cc3ccccc3)cc2)c1` (centres undefined), the corrected activity, negative = more killing was -5.82% and the z-score is -2.22.
On to `CCOc1ccc2nc(SCC(=O)Nc3ccccc3C(=O)O)sc2c1`, for which the corrected activity, negative = more killing is -4.64% and the z-score is -1.75.
On to `Cc1cc2nc3sc(=Cc4ccc(Cl)cc4Cl)c(=O)n3c2cc1C`, for which the corrected activity, negative = more killing is -1.46% and the z-score is -0.755.
As to `CCC(C)N1C(=O)c2ccccc2C1C(=O)NC1CCCCCC1` (centres undefined), the corrected activity, negative = more killing was -6.27% and the z-score is -1.78.
For `Cc1cc(Cl)ccc1OCC(=O)Nc1cccc2c1C(=O)c1ccccc1C2=O` the same measures were -3.52% and -1.45.
For `CCOC(=O)C(Cc1ccccc1)C(=O)N(C1CCCCC1)C1CCCCC1` (centres undefined) the same measures were -3.39% and -1.82.
The like results for `CC(C)c1ccc(NC(=O)c2cc(S(=O)(=O)N3CCN(c4ccccc4)CC3)ccc2F)cc1` were, in that order, -8.98% and -2.42.
For `Cc1occc1C(=O)N1N=C(C2CC2)CC1(O)C(F)(F)F` (centres undefined), the corrected activity, negative = more killing was -2.75% and the z-score was -1.13.
For `COc1ccc(C(=O)N2N=C(C3CCCCC3)CC2(O)C(F)(F)F)cc1OC` (centres undefined), the corrected activity, negative = more killing is -5.29% and the z-score is -1.58.
The like results for `COc1cc(C)c(NC(=O)c2ccccc2I)cc1C(C)C` were, in that order, -3.4% and -1.89.
As for `Cc1cccc(OCC(=O)N2CCN(S(C)(=O)=O)CC2)c1`, the corrected activity, negative = more killing was -2.23% and the z-score is -0.994.
With `Cc1cc(Br)cc2c(N=NC(=O)c3ccccc3)c(O)[nH]c12`, the corrected activity, negative = more killing is -1.64% and the z-score was -0.646.
For `O=C1C2CC=C(Cl)CC2C(=O)N1CC1OCCc2ccccc21` (centres undefined) the same measures were -3.37% and -1.29.
Consider `CN1C(=O)c2ccccc2Sc2ccc(C(=O)O)cc21`, for which the corrected activity, negative = more killing was -8.06% and the z-score is -2.17.
The like results for `CCOC(=O)C1C(c2ccccc2)NC(=S)NC1(O)C(F)(F)F` (centres undefined) were, in that order, -1.39% and -0.43.
For the compound `Cc1cccc(C)c1OCCNC(=O)c1cc2ccccc2o1`, the corrected activity, negative = more killing was -1.04% and the z-score was -0.579.
The like results for `O=C(NCc1ccccn1)c1sc2cc([N+](=O)[O-])ccc2c1Cl` were, in that order, -2.44% and -0.775.
In the case of `COc1ccc(S(=O)(=O)NCCc2ccccc2)c2ccccc12`, the corrected activity, negative = more killing was -3.37% and the z-score is -1.46.
